Compound activity from PubChem BioAssay.
The list is not random: actives were taken first. Their share in the collection is about 5%.
SENP6 inh: SENP6 protease inhibitors, primary screen, biochemical, luminescence, uHTS. Recombinant SENP6 catalytic domain, aminoluciferin luminescence. inhibition, % at 10 µM. actives 1.8% (n = 330,000). AID 2599, 2010;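 active = inhibition above about 50% at the single tested dose, limit read from the data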;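 note: plate controls were DMSO wells with enzyme for no effect and DMSO wells lacking enzyme for full effect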
Target sequence (Q9GZR1 628-1112 limits assumed): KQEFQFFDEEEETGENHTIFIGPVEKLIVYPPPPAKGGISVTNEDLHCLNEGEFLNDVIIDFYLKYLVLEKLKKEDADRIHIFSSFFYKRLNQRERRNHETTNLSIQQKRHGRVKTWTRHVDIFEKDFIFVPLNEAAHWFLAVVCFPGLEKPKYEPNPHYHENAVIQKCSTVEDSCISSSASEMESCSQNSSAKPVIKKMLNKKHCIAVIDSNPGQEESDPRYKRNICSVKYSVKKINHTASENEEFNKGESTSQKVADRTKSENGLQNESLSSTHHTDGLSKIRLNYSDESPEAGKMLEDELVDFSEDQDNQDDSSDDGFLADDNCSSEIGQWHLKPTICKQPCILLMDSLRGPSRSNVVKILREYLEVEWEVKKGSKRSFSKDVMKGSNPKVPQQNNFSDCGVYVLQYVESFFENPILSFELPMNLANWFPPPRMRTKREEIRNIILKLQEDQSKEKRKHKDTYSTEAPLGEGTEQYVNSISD
EBI2 block: EBI2 receptor antagonists, beta-arrestin recruitment, primary screen, cell-based, luminescence, 7a,25-OHC stimulation, uHTS | G-protein coupled receptor 183 (Homo sapiens), P32249 | 7a,25-OHC stimulated | inhibition, % at 5 µM | actives 0.81% (n = 360,000); in the data active = inhibition above about 38%;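 note: enzyme fragment complementation signal reports receptor beta-arrestin coupling in cells; 0% = agonist plus DMSO wells and 100% = wells without agonist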
SENP7 block: SENP7 protease inhibitors, primary screen, biochemical, luminescence, uHTS; Sentrin-specific protease 7 (Homo sapiens), Q9BQF6; recombinant SENP7, Z-RLRGG-aminoluciferin luminescence, 40 min; inhibition, % at 5 µM; actives 1.5% (n = 330,000); AID 434973, 2010;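 active = inhibition above about 50% at the single test dose, limit read from the data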;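 note: plate controls were DMSO with enzyme for no effect and no enzyme buffer wells for full effect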
SENP8 block-1: human SENP8 protease inhibitors, primary screen, biochemical, fluorescence, Nedd8 protein substrate, uHTS; recombinant SENP8; Sentrin-specific protease 8 (Homo sapiens), Q96LD8; actives 0.64% (n = 360,000); inhibition, % at 20 µM; in the data active = inhibition mostly above about 40%, no sharp cut-off; inactive = mostly below about 27%
SENP8 block-2: SENP8 protease inhibitors, primary screen, biochemical, luminescence | purified SENP8, Z-RLRGG-aminoluciferin cleavage | inhibition, % at 10 µM | actives 1.2% (n = 330,000) | Sentrin-specific protease 8 (Homo sapiens), Q96LD8; in the data active = inhibition above about 50%
AHR activator: AHR activators, primary screen, cell-based, luminescence, luciferase reporter, human | actives 2.5% (n = 320,000) | AHR-responsive luciferase reporter cells | activation, % at 5 µM | AID 2796, 2010 | Aryl hydrocarbon receptor (Homo sapiens), P35869; in the data active = activation above about 47%;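 note: 0% = vehicle wells and 100% = reference agonist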
SENP8 confirm: SENP8 protease inhibitors, retest, confirmation, biochemical, luminescence, single concentration; Recombinant SENP8, Z-RLRGG-aminoluciferin luminescence, 60 min; inhibition, % at 12.5 µM; AID 488912, 2010; actives 40% (n = 6,200); shares compounds with SENP7 block;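 active = mean inhibition across replicates above about 50%, limit read from the data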
SENP6 confirm: SENP6 protease inhibitors, confirmation, biochemical, luminescence, single concentration; shares compounds with SENP7 block; recombinant SENP6, Z-RLRGG-aminoluciferin luminescence; inhibition, % at 12.5 µM; actives 58% (n = 6,200); AID 488915, 2010
SENP7 conf: SENP7 protease inhibitors, retest, confirmation, biochemical, luminescence, single concentration; shares compounds with SENP7 block; recombinant SENP7, Z-RLRGG-aminoluciferin luminescence, 40 min; inhibition, % at 12.5 µM; actives 69% (n = 6,200); AID 488917, 2010
Casp3 select: caspase-3 protease inhibitors, confirmation, selectivity assay for SENP inhibitor project, biochemical, single concentration; purified caspase-3, Z-DEVD-aminoluciferin luminescence, 60 min; inhibition, % at 12.5 µM; actives 60% (n = 6,200); shares compounds with SENP7 block;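 active = mean inhibition above about 50%, limit read from the data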;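 note: plate controls were enzyme with DMSO for no effect and wells without caspase-3 for full effect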
Target sequence (P42574 28-227 limits assumed): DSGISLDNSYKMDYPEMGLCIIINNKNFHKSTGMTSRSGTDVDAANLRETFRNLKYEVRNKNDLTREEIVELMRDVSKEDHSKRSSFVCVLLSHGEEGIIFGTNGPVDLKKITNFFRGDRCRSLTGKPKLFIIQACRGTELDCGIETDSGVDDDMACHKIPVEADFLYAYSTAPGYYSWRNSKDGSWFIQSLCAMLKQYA
Luc interf: counter-screen for SENP inhibitors: luminescence interference; shares compounds with SENP7 block; Pre-incubated SENP8/Z-RLRGG-aminoluciferin, luciferase luminescence interference; inhibition, % at 12.5 µM; actives 39% (n = 6,200); AID 488919;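 active = mean inhibition above about 50% when retested at one dose, limit read from the data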;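 note: plate controls were DMSO wells with completed reaction for no effect and substrate without enzyme for full effect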
* = called active by the depositor; i = inactive; / = no result given.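 Rule for the calls, unless noted: active = mean inhibition above about 50% in the one-dose retest (limit read from the data); inactive = the rest.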

SMILES	SENP6 inh	EBI2 block	SENP7 block	SENP8 block-1	SENP8 block-2	AHR activator	SENP8 confirm	SENP6 confirm	SENP7 conf	Casp3 select	Luc interf
Cc1csc(NC(=O)c2cc3c(s2)CCCCC3)n1	92.1*	2.1	97.7*	-56.8	93.6*	-11.4	95.6*	96.6*	100.9*	91.8*	88.8*
Cc1ccc(NC(=O)c2cccs2)cc1	39.7	-2.3	52.9*	5.4	22.6	2.6	33.5	38.0	75.2*	65.2*	52.3*
CCCOC(=O)c1ccc(NC(=O)/C=C/c2cccs2)cc1	74.6*	17.9	24.1	-36.0	34.7	0.7	20.9	20.8	56.9*	11.3	16.0
COc1ccc2nc(-c3ccccc3)[nH]c2c1	95.1*	0.2	94.8*	-295.4	83.1*	14.6	4.1	90.3*	99.2*	94.1*	89.1*
Cc1ccc(S(=O)(=O)c2ccc(Cl)cc2)cc1S(=O)(=O)NC(C)C(=O)O (configuration not stated)	-28.1	-2.4	-2.0	26.6	-14.2	12.7	/	/	/	/	/
C(=N\Nc1ccccn1)/c1ccc2c(c1)OCCO2	85.6*	11.0	83.2*	-4.3	71.6*	18.3	81.2*	80.1*	96.6*	84.1*	16.7
CC(Sc1n[nH]c(-c2ccccc2)n1)C(=O)c1c(N)n(C)c(=O)n(C)c1=O (configuration not stated)	-6.1	-1.0	9.9	5.4	-11.8	-1.6	/	/	/	/	/
O=c1oc2c(CN3CCCCC3)c(O)ccc2cc1-c1nc2ccccc2[nH]1	/	-2.6	/	-250.5	/	/	/	/	/	/	/
O=C(O)CCCc1ccc2c(c1)CCc1ccccc1-2	50.2*	-4.6	-14.2	-28.9	33.8	-9.1	76.8*	75.7*	88.3*	67.9*	81.0*
COc1ccc(CN2C[C@@H](CO)O[C@@H](n3cnc4c(N5CCN(CCO)CC5)ncnc43)C2)cc1	/	-1.0	/	19.8	/	/	/	/	/	/	/
Cc1cccc(NC(=O)/C=C/c2cccs2)n1	67.2*	5.2	71.5*	6.6	36.1	2.4	56.3*	54.6*	84.0*	76.7*	66.0*
COc1cccc(Nc2ncccc2C(=O)Nc2ccccc2)c1	-6.4	-21.1	-9.9	16.8	-7.9	10.6	/	/	/	/	/
CCOC(=O)c1cc(C)n(CCc2ccccc2)c1C	-11.5	9.5	-13.3	4.6	-11.8	-4.0	/	/	/	/	/
CC(C)/C=C(/C(=O)c1ccc(Cl)cc1Cl)n1cncn1	0.2	-9.5	-4.3	15.4	-1.5	-0.4	/	/	/	/	/
COc1ccc(-n2nc3ccc(N)cc3n2)cc1	/	-5.0	/	i	/	/	/	/	/	/	/
Cc1nc2cc(CC(=O)O)ccc2o1	-19.5	-22.5	1.9	17.1	3.4	-4.9	/	/	/	/	/
COc1ccc(CCC(=O)N2CCN(c3ccc([N+](=O)[O-])cc3)CC2)cc1OC	1.2	9.5	-9.4	26.4	4.5	-0.7	/	/	/	/	/
COc1ccc(/C=N/Nc2ncc(Br)cn2)c(OC)c1	-28.6	-8.7	-1.3	12.1	-12.0	9.7	/	/	/	/	/
O=C1COc2ccc(OCc3ccc(F)cc3)cc21	71.2*	-2.8	63.6*	11.6	48.0	-2.9	68.0*	67.3*	89.2*	76.2*	50.0*
NC(=O)C1CCN(C2=C(Cl)C(=O)c3ccccc3C2=O)CC1	50.1*	1.3	41.6	-29.4	26.9	19.4	-7.4	75.1*	11.4	-3.2	-4.7
C=CCNC(=O)c1cnc(-c2ccccc2)nc1-c1ccccc1	-5.9	-11.6	-3.0	12.3	7.5	3.9	/	/	/	/	/
NS(=O)(=O)c1ccc(CCNC(=O)CNC(=O)c2ccc(Oc3ccccc3)cc2)cc1	-16.4	-6.2	-2.2	13.2	6.9	-1.1	/	/	/	/	/
Nc1nc2c(ncn2[C@@H]2O[C@H](CNC(=O)[C@H](N)Cc3cncn3COCc3ccccc3)[C@@H](O)[C@H]2O)c(=O)[nH]1	/	-6.7	/	26.3	/	/	/	/	/	/	/
[O-]/C(=C(\C(=S)Nc1cccc2ccccc12)[n+]1ccccc1)c1cccs1	56.1*	2.5	22.9	-362.1	12.1	36.1	6.9	12.0	-6.1	4.0	-2.5
O=C(Nc1ccc(Br)cn1)c1cccc(C(=O)Nc2ccc(Br)cn2)c1	4.6	-15.0	-11.8	10.0	-7.5	14.0	/	/	/	/	/
SMILES	SENP6 inh	EBI2 block	SENP7 block	SENP8 block-1	SENP8 block-2	AHR activator	SENP8 confirm	SENP6 confirm	SENP7 conf	Casp3 select	Luc interf
N#C/C(=N\Nc1ccc([N+](=O)[O-])cc1)C(N)=S	97.7*	18.8	92.1*	47.3*	90.5*	1.9	97.2*	98.1*	102.3*	96.8*	90.3*
O=[N+]([O-])c1ccc(/C=N/n2cnc3ccccc32)s1	72.8*	-2.6	34.3	35.5	1.8	27.3	14.7	25.3	15.7	1.7	0.1
CC(C)(C)c1ccc(OCc2nc(-c3ccccn3)no2)c(Br)c1	58.7*	-4.2	42.7	17.9	17.6	25.7	45.2	57.3*	74.4*	33.0	21.4
Cc1cccc(NC(=O)NC(=O)c2ccccc2)n1	-7.9	-0.7	53.7*	10.5	22.0	7.3	9.5	12.1	24.2	14.7	1.9
Cc1ccc(C)c(S(=O)(=O)N2CCN(C(=O)c3cnccn3)CC2)c1	8.9	4.5	-4.6	7.9	-0.5	0.7	/	/	/	/	/
c1ccc(COc2ccc(-c3csnn3)cc2)cc1	66.5*	-4.5	73.0*	25.1	41.2	-3.1	6.5	13.6	24.2	21.1	7.1
CC(=O)c1sc(NC(=O)c2oc3ccc(F)cc3c2C)nc1C	45.1	-6.8	80.5*	-468.6	56.6*	32.1	37.4	39.2	16.6	50.5*	15.8
CCCS(=O)(=O)NC(=O)C1(C)CCCN(C(=O)c2ccc(SC(F)(F)F)cc2)C1 (configuration not stated)	/	-5.0	/	11.4	/	/	/	/	/	/	/
